# Source: PubChem (National Center for Advancing Translational Sciences (NCATS))
# In the library only some 12% were active in any assay of this set; here they are far more common.
# AMA1-RON2 inh: qHTS for Inhibitors of AMA1-RON; Towards Development of Antimalarial Drug Lead: Primary Screen | Plasmodium falciparum AMA1 (3D7) - RON2 peptide interaction | AlphaScreen AMA1-biotinylated RON2 peptide binding | Potency, µM (series often up to 58.2 µM), without a hit: top-dose activity change, negative = inhibition, usual class: inhibitors | 360,000 tested, 0.2% active | AID 720542, 2013;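 also: 0% = vehicle wells and -100% = peptide control; nearly all actives have a fitted effect of over 45% in size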
#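 AMA1 (3D7) with his tag at 25 nM final met compounds first, then biotinylated RON2 peptide at 25 nM; detection used donor plus acceptor beads, 10 µg/mL apiece, read by AlphaScreen after 30 min at room temperature.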
# Pf growth 96h: Primary qHTS for delayed death inhibitors of the malarial parasite plastid, 96 hour incubation. AID 504834, 2011. P. falciparum luciferase reporter growth, 96 h. 320,000 tested, 6.9% active. Potency, µM (top dose mostly 28.7 µM), without a hit: top-dose activity change, negative = inhibition, most hits filed as inhibitors; also: % is scaled to controls: 0 for no effect and ±100 for the full control effect
#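 Two-generation exposure (96 h) targets delayed-death phenotype. Reporter parasites carrying integrated firefly luciferase, in red cells at 2% hematocrit and 0.05% parasitemia final, kept at 37 C, 5% CO2; luminescence loss indicates inhibition.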
# Pf growth 48h: Primary qHTS for delayed death inhibitors of the malarial parasite plastid, 48 hour incubation | Potency, µM (titrated, usually from 28.7 µM), inactives show at the highest dose activity change, negative = inhibition, usual class: inhibitors | P. falciparum luciferase growth in erythrocytes, 48 h | AID 504832, 2011 | 310,000 tested, 5.9% active; also: % is scaled to controls: 0 for no effect and ±100 for the full control effect
#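 Compounds are pin-transferred into medium, infected erythrocytes (2% hematocrit, 0.1% parasitemia final) are added, and plates sit one parasite generation at 37 C in 5% CO2. Detection reagent is then added and luminescence measured.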
# SARS PLpro yeast: qHTS of Yeast-based Assay for SARS-CoV PLP | S. cerevisiae expressing SARS-CoV PLpro, growth rescue | Potency, µM (series often up to 32.9 µM), without a hit: at the top dose activity, positive = growth rescue, actives largely listed as activators | 330,000 tested, 0.19% active; calls by dose curve; also: 0% is about no effect; nearly all actives have a fitted effect of over 55% in size
# NS1 function inh: qHTS Assay for Inhibitors of Influenza NS1 Protein Function; Potency, µM (top dose mostly 46.1 µM), for the others: at the highest dose activity, positive = more growth; 270,000 tested, 0.4% active; calls by dose curve; also: actives are rising curves; nearly all actives have a fitted effect of over 50% in size
#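 Recovery from NS1-induced slow growth read by OD600 in budding yeast switched to galactose assay medium (pH 6.0, -URA) at 1:100 dilution. Compound 23 nl per well; the matching strain lacking NS1 serves as control.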
# HCV inhibitor: qHTS Assay for Inhibitors of Hepatitis C Virus (HCV); 340,000 tested, 3.4% active; Potency, µM (series often up to 41.8 µM), for the others: at the highest dose activity change, negative = inhibition, hits mostly inhibitors; Huh7.5.1 HCVcc-Cre infection, luciferase reporter, 44 h; AID 651820, 2012; also: % is scaled to controls: 0 for no effect and ±100 for the full control effect
#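 Luciferase read-out (15 sec integration) after a 15 min room-temperature substrate step quantifies HCVcc-Cre infection. Cells, 1,000 per well, had compound added 4 h post-plating, then virus at ~0.5 moi, and were cultured 44 h.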
# * marks the source's active call; other numbers are inactive results; ? = inconclusive; / = no result given; ! = not active in a repeat; [ ] = dose if it differs, or a comment. Unless noted, calls follow the shape of the dose curve; as a rule, active = well fitted curve in the direction sought with a large enough effect; inconclusive = small, poorly fitted or top-dose-only effect, or another doubt; inactive = no such curve, though single readings can be large; an effect the other way counts as inactive or inconclusive. Potency is read from the fitted curve at half-maximal effect.
SMILES,AMA1-RON2 inh,Pf growth 96h,Pf growth 48h,SARS PLpro yeast,NS1 function inh,HCV inhibitor
COc1ccc(C(CNC(=O)CN2C(=O)NC3(CCCC3)C2=O)N(C)C)cc1 (configuration not stated),0%,17%,11%,0%,-4%,4%
COc1cc(NC(=O)CN2C(=O)c3ccccc3Sc3ccc(C(=O)N4CCOCC4)cc32)cc(OC)c1OC,12%,?,6.6µM*,5%,/,29%
CCOC1(C)OCC(=O)[C@]2(CCC3C4CCC5=CC(=O)C=CC5(C)C4C(=O)CC32C)O1 (some centres not stated),12%,?,10µM*,27%,-16%,13%
Cc1c(C(=O)NCc2cccnc2)oc2ccc(S(=O)(=O)N3CCCCCC3)cc12,-1%,7%,9.3µM*,-2%,-33%,11µM*!
O=C1CCCN1CC(=O)N1CCCC(N2CCN(c3cccc(Cl)c3)CC2)C1 (configuration not stated),0%,?,-7%,-1%,-7%,/
Cn1c(CCNC(=O)c2ccco2)nc2cc([N+](=O)[O-])ccc21,-7%,2.6µM*,8%,0%,-4%,-13%
CC1Cc2nc(SCC(=O)NCC3CCCO3)n(Cc3ccccc3)c(=O)c2S1 (configuration not stated),3%,33%,15µM*,1%,-4%,11%
c1ccc(Cn2cc(-c3ccccc3)cn2)cc1,7%,?,-79%,0%,/,6%
CC(=O)c1sc(NC(=O)COc2ccc([N+](=O)[O-])cc2)nc1C,-4%,15µM*,16%,1%,3%,6%
C=CCNC(=S)NNC(=O)COc1ccc2cc(Br)ccc2c1,26%,?,68%,-4%,7%,-16%
COCCCNC(=O)c1c(N)n(-c2ccccc2)c2nc3ccccc3nc12,85%,?,?,-1%,-7%,13µM*
CCC(CC)c1nnc(NC(=O)C2=NNC(=O)CC2)s1,45%,21%,14%[5.75 µM],-2%,/,20%
Cc1ccc(S(=O)(=O)CCC(=O)OC(C)C(=O)N2CCc3ccccc32)cc1 (configuration not stated),5%,4%,?,-3%,/,0%
CCOC(=O)c1c(C)[nH]c(C)c1C(=O)COC(=O)c1ccc(Cl)c(S(=O)(=O)NCc2ccccc2)c1,-2%,?,/,8%,9%,7.1µM*
COc1ccc2c(c1)sc(=N)n2C,2%,3.7µM*,?,-9%,-4%,-5%
O=C(/C=C/c1ccco1)Nc1ccc(Oc2ccc(Cl)cc2)cc1,-12%,3%,8.3µM*,-9%,-9%,8.9µM*
CCOc1ccc(NC(=S)N(C)C)cc1,6%,42%,14%,-1%,-2%,-3%
Cc1cc(N2C(=O)C3C4CCC(C4)C3C2=O)no1 (configuration not stated),?,76%,21%,5%,6%,6%
COc1ccccc1CNC(=S)Nc1ccc2nc(N3CCN(C)CC3)cc(C)c2c1,-6%,320%,6.6µM*,0%,/,-19%
C(=N\Nc1nc2ccccc2[nH]1)/c1cccs1,49%,2.6µM*,2.9µM*,-2%,-99%,24%
N[C@@H](CCCCO)C(=O)O,/,/,/,/,0%,/
O=C(Nc1nc(-c2ccccn2)cs1)C1CCCC1,53%,?,?,26%,/,-9%
COC(=O)c1ccc(C(=O)OC)c(NC(=O)CS(=O)(=O)Cc2ccccc2)c1,0%,5.2µM*,6%,3%,-8%,6%
